Results as given in the supplement of paper PMC6411743.
± gives the standard deviation of the averaged measurements. Targets with the largest changes are over-represented here; the source holds about 6,200 in all.

Compound: Nc1ncnc2c1ncn2[C@@H]1O[C@H](COP(=O)(O)OP(=O)(O)NP(=O)(O)O)[C@@H](O)[C@H]1O [adenylyl imidodiphosphate]
Assay: NP40-soluble protein abundance relative to vehicle (solubility fold change) (ratio); higher = more soluble protein in presence of AMP-PNP
In short: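 Jurkat crude lysate prepared with a Dounce homogeniser was treated at eight concentrations spanning 0.1 to 10 mM, 10 min at room temperature then 3 min at 37 °C. Solubilisation with 0.8% NP40 and benzonase and ultracentrifugation preceded TMT labelling of the supernatant for LC-MS/MS. Fold change against the detergent-processed vehicle was determined per replicate from vsn-normalised intensities, across three independent experiments.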

Chain of UniProt P11182 (P11182 whole entry): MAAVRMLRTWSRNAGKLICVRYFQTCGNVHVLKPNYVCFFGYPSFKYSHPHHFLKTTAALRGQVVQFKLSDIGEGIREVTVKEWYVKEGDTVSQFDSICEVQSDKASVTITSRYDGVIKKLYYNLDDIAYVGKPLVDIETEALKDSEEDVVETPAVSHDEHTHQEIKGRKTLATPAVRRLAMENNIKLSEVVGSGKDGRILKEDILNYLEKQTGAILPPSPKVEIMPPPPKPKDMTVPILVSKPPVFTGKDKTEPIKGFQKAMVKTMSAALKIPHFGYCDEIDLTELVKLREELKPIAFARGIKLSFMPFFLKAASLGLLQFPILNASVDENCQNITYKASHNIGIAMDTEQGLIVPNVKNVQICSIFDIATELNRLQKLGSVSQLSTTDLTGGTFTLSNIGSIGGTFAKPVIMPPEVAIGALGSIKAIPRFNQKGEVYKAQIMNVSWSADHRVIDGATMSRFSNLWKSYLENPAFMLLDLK
Chain of UniProt P98082 (P98082 whole entry): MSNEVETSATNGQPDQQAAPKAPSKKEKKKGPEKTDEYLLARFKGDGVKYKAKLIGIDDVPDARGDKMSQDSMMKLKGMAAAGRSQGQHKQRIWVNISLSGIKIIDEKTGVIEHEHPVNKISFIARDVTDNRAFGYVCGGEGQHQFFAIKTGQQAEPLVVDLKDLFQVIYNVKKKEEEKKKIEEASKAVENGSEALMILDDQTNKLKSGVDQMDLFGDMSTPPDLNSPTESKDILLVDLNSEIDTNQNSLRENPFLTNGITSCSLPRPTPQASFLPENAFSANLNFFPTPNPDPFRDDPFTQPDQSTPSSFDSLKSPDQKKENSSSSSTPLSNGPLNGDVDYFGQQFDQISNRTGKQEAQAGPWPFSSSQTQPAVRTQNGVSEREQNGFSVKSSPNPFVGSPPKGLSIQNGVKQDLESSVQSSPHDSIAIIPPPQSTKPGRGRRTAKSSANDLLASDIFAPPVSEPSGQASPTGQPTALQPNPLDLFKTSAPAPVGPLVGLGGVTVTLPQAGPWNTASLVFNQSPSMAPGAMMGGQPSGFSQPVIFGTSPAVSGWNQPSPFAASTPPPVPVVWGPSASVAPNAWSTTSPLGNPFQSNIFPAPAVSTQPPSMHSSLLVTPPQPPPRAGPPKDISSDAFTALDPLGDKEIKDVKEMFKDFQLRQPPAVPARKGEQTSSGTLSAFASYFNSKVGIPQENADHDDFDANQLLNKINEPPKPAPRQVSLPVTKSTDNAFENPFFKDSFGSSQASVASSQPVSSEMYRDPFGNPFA
Chain of UniProt P33981 (P33981 whole entry): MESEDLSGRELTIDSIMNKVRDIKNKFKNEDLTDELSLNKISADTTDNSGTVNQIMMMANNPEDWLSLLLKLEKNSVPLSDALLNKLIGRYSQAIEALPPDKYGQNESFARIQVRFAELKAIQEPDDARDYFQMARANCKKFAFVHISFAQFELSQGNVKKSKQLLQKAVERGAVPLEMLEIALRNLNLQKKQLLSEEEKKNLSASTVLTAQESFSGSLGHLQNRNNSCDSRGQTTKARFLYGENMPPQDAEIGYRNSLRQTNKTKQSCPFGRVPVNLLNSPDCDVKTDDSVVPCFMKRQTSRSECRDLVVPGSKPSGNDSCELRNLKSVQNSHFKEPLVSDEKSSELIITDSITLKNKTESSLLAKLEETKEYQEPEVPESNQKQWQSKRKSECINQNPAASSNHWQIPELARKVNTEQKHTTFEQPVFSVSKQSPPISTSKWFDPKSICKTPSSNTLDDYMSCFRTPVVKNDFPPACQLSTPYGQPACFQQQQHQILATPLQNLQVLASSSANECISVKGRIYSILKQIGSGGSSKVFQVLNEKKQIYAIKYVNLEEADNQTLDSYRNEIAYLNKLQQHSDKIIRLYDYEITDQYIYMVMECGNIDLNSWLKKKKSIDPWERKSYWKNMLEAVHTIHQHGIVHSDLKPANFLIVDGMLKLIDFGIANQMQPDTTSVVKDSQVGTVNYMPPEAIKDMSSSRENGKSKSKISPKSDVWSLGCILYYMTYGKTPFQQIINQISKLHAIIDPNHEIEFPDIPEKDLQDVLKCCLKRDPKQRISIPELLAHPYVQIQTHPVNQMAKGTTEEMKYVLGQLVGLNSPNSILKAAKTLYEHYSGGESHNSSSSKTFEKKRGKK
Chain of UniProt P04049 (P04049 whole entry): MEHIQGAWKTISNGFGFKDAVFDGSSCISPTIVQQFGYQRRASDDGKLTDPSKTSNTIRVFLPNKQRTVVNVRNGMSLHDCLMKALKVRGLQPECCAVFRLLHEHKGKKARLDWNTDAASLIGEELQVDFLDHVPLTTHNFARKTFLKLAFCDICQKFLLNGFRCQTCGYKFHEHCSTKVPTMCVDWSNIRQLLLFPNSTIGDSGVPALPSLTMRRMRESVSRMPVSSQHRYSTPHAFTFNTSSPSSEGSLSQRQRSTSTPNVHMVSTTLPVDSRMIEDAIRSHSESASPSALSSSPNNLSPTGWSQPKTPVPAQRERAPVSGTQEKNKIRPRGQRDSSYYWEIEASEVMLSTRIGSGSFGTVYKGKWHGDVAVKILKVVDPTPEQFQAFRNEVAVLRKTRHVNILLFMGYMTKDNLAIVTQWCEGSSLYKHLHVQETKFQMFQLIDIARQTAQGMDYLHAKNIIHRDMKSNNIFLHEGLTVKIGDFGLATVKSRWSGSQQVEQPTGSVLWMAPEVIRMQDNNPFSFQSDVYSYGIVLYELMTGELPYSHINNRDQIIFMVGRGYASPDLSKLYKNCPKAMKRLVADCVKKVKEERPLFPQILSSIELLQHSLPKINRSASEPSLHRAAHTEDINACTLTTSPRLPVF
Chain of UniProt O75531 (O75531 whole entry): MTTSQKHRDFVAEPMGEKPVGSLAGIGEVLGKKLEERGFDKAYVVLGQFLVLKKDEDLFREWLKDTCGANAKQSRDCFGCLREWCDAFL
Chain of UniProt P00167 (P00167 whole entry): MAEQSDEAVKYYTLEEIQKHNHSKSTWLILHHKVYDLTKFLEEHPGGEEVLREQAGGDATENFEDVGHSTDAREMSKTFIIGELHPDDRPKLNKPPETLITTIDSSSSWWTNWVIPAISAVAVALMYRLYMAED
Chain of UniProt O76003 (O76003 whole entry): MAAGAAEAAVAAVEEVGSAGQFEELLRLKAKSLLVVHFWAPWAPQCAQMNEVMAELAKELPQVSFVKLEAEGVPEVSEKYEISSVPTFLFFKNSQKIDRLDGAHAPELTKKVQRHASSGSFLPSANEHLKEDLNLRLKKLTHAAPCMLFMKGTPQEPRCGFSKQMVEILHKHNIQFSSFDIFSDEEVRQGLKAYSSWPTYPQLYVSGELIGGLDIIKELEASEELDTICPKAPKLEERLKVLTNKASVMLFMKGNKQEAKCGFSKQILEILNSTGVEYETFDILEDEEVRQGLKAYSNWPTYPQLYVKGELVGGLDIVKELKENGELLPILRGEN
Chain of UniProt Q12769 (Q12769 whole entry, one chain of several): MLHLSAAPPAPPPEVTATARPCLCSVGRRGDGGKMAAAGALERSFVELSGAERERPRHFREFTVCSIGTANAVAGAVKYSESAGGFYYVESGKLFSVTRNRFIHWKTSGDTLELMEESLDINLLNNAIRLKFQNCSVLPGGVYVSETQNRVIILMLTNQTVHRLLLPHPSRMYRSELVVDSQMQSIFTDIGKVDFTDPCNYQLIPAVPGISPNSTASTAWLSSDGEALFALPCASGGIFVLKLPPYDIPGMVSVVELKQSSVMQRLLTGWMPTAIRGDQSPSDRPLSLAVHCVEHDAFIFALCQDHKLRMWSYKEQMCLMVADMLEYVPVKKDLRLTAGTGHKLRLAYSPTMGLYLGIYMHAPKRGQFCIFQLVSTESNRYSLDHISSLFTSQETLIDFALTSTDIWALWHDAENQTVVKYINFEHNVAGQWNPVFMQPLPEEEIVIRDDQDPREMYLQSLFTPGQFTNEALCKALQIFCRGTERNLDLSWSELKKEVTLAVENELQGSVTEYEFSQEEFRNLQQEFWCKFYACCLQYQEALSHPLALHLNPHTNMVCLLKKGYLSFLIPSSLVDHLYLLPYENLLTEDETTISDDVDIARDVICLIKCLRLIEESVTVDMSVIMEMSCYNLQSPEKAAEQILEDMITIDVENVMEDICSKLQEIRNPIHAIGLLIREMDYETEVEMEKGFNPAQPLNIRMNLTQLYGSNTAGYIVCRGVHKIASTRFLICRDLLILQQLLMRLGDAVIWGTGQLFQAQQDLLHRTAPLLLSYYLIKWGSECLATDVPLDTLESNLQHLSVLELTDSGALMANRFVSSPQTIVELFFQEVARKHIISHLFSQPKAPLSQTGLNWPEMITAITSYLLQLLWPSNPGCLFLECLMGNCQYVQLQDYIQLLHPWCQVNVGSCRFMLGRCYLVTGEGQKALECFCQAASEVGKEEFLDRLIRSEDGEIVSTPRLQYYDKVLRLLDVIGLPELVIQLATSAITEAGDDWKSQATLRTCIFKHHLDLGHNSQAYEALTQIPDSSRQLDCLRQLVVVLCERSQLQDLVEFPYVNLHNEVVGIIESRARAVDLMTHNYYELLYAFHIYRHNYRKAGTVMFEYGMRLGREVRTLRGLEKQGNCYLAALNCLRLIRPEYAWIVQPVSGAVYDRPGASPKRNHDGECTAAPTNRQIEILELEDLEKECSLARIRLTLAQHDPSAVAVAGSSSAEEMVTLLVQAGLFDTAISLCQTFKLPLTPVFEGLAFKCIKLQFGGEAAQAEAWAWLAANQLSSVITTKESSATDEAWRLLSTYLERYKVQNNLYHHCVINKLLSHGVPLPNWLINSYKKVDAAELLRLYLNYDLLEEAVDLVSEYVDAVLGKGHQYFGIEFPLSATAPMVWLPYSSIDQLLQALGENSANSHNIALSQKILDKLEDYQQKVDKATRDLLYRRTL
Chain of UniProt P10746 (P10746 whole entry): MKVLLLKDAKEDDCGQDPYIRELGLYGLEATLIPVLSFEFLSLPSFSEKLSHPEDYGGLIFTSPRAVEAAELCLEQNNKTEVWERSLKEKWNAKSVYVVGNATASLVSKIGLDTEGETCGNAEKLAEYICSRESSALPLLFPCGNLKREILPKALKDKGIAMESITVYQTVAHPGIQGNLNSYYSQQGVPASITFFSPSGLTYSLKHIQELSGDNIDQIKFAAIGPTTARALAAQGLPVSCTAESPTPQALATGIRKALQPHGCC

Target	NP40-soluble protein abundance (concentration: 1mM)	NP40-soluble protein abundance (concentration: 2mM)	NP40-soluble protein abundance (concentration: 4mM)	NP40-soluble protein abundance (concentration: 6mM)	NP40-soluble protein abundance (concentration: 8mM)	NP40-soluble protein abundance (concentration: 10mM)
UniProt P00167|P00167-2	0.995 ± 0.028	0.984 ± 0.033	0.936 ± 0.036	0.992 ± 0.011	0.948 ± 0.021	0.966 ± 0.012
TXLNA (UniProt P40222)	1.04 ± 0.059	1.17 ± 0.13	1.08 ± 0.14	1.21 ± 0.15	1.35 ± 0.046	1.2 ± 0.2
CDK6 (UniProt Q00534)	0.987 ± 0.029	0.951 ± 0.022	0.959 ± 0.03	0.967 ± 0.012	0.945 ± 0.033	0.91 ± 0.029
UniProt P98082|P98082-2|P98082-3	1.016 ± 0.0042	1.03 ± 0.042	1.042 ± 0.0097	1.016 ± 0.004	1.017 ± 0.0048	1.035 ± 0.0064
DBT (UniProt P11182)	0.977 ± 0.14	1.01 ± 0.12	1.01 ± 0.15	0.999 ± 0.2	0.971 ± 0.14	1.03 ± 0.19
UniProt O94804	1.03 ± 0.017	1.04 ± 0.031	1.01 ± 0.027	0.987 ± 0.029	0.96 ± 0.012	0.991 ± 0.048
FOXK1 (UniProt P85037)	0.999 ± 0.044	1.06 ± 0.086	1.01 ± 0.014	0.987 ± 0.015	0.9378 ± 0.0057	1.01 ± 0.02
UniProt P43155|P43155-2|P43155-3	0.974 ± 0.057	0.965 ± 0.011	1 ± 0.032	1.01 ± 0.086	1.01 ± 0.061	1.01 ± 0.077
METAP1 (UniProt P53582)	1.05 ± 0.046	1.06 ± 0.081	1.16 ± 0.071	1.31 ± 0.046	1.37 ± 0.061	1.38 ± 0.074
UniProt P26368|P26368-2	0.986 ± 0.075	1 ± 0.025	1.11 ± 0.069	1.24 ± 0.098	1.41 ± 0.09	1.51 ± 0.12
UniProt O95104|O95104-3|O95104-2	1.1 ± 0.033	1.22 ± 0.083	1.26 ± 0.039	1.34 ± 0.14	1.39 ± 0.071	1.46 ± 0.063
GLRX3 (UniProt O76003)	1.04 ± 0.026	1.02 ± 0.011	0.99 ± 0.027	0.9932 ± 0.0036	0.989 ± 0.031	0.976 ± 0.055
BANF1 (UniProt O75531)	2.32 ± 0.38	2.76 ± 0.16	3 ± 0.25	3.73 ± 0.25	4.03 ± 0.2	4.25 ± 0.21
UniProt P08559|P08559-3|P08559-4|P08559-2	0.979 ± 0.13	0.94 ± 0.13	0.925 ± 0.13	0.923 ± 0.17	0.95 ± 0.12	0.965 ± 0.15
UniProt P04049|P04049-2	1.03 ± 0.023	1.06 ± 0.037	1.07 ± 0.04	1.05 ± 0.036	1.06 ± 0.033	1.05 ± 0.032
UniProt Q13243	1.1 ± 0.056	1.2 ± 0.091	1.17 ± 0.07	1.19 ± 0.013	1.208 ± 0.0093	1.36 ± 0.12
UROS (UniProt P10746)	1.04 ± 0.012	1.03 ± 0.015	1 ± 0.045	0.99 ± 0.029	0.975 ± 0.051	0.982 ± 0.075
SH3BGRL (UniProt O75368)	0.939 ± 0.027	0.966 ± 0.028	0.888 ± 0.013	0.937 ± 0.031	0.907 ± 0.015	0.897 ± 0.033
DLAT (UniProt P10515)	0.959 ± 0.23	0.904 ± 0.2	0.904 ± 0.31	0.877 ± 0.31	0.899 ± 0.27	0.923 ± 0.31
UniProt P26038|V9GZ54	0.967 ± 0.13	1.06 ± 0.14	0.988 ± 0.13	0.916 ± 0.088	0.935 ± 0.012	0.936 ± 0.067
FDFT1 (UniProt P37268)	0.993 ± 0.038	0.952 ± 0.027	0.991 ± 0.024	1.03 ± 0.1	1.05 ± 0.057	1.01 ± 0.078
UniProt O95453|O95453-2|O95453-3	1.02 ± 0.018	0.975 ± 0.042	0.9979 ± 0.0039	0.991 ± 0.026	0.997 ± 0.016	0.968 ± 0.013
ACTR1B (UniProt P42025)	1 ± 0.062	0.927 ± 0.12	0.983 ± 0.071	0.986 ± 0.029	0.965 ± 0.063	0.961 ± 0.091
UniProt P49750-3|P49750-4	1.07 ± 0.027	1.17 ± 0.077	1.17 ± 0.015	1.23 ± 0.065	1.25 ± 0.07	1.35 ± 0.085
UniProt P28331|P28331-2	0.972 ± 0.037	0.935 ± 0.081	0.954 ± 0.059	0.949 ± 0.055	0.938 ± 0.037	0.942 ± 0.086
UniProt P62318|P62318-2	1.07 ± 0.086	1.12 ± 0.12	1.19 ± 0.099	1.22 ± 0.017	1.29 ± 0.09	1.32 ± 0.056
UniProt P36639|P36639-2|P36639-3|P36639-4	1 ± 0.037	0.988 ± 0.059	1.09 ± 0.085	1.03 ± 0.022	1.07 ± 0.012	1.06 ± 0.065
YBX1 (UniProt P67809)	0.986 ± 0.088	1.22 ± 0.36	1.07 ± 0.12	1.23 ± 0.072	1.21 ± 0.031	1.34 ± 0.067
UniProt Q12769|G3V198	1 ± 0.024	0.9518 ± 0.0046	0.9433 ± 0.006	0.9621 ± 0.0016	0.99281 ± 0.00096	0.991 ± 0.019
UniProt P33981|P33981-2	1.04 ± 0.027	1.021 ± 0.0069	1.05 ± 0.033	1.018 ± 0.01	1.02 ± 0.034	1.03 ± 0.036
